# Experimental data: PubChem BioAssay
# Where “and” joins values, the source holds several entries; their conditions need not be identical. Equal entries are not always repeated. Calls of active or inactive are those of the source.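 Rule for the calls, unless noted: active = thallium flux through the channel raised or lowered by more than 3 SD from vehicle-only wells, actives on both sides; inactive = the rest.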
# Assays:
# [1] = ovarian cancer cell viability with rucaparib, profiling panel, oncology-focused library, rucaparib conditional (AID 1508598;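 active = normalized viability below 100% at a tested concentration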); details: patient-derived ovarian cancer cells, CellTiter-Glo viability, 144 h, stronger effect = lower value
# [2] = system: F380Y; experiment: modulators of BK channel variants, profiling panel, selectivity assay, cell-based, U2OS BacMam, thallium flux, beta subunits (AID 1259406); details: at 30 µM;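 note: initial slope of Thallos dye fluorescence rise after thallium is added; log ratio against the mean of 0.3% DMSO vehicle wells on the same plate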
# [3] = system: F380Y/beta1; experiment: as above; details: at 30 µM
# [4] = system: F380Y/beta2Delta; experiment: as above; details: at 30 µM
# [5] = system: F380Y/beta4; experiment: as above; details: at 30 µM
# [6] = molecular target: Calcium-activated potassium channel subunit alpha-1 (Homo sapiens) + Leucine-rich repeat-containing protein 26 (Homo sapiens) (UniProt Q12791+Q2I0M4); experiment: as above; details: F380Y/Slo1WT/gamma1, at 30 µM
# Sequence of Calcium-activated potassium channel subunit alpha-1 (Homo sapiens) + Leucine-rich repeat-containing protein 26 (Homo sapiens) (Q2I0M4 whole entry, looked up, one chain of several): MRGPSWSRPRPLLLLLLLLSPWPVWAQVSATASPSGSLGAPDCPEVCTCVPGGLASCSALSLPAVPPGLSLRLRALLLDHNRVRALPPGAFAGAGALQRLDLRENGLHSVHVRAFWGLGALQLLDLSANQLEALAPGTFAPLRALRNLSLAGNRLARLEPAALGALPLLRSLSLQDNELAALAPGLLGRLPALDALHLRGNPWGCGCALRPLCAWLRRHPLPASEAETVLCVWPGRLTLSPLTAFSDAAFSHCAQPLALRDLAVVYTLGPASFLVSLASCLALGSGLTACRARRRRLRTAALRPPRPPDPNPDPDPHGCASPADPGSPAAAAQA
# [7] = system: R275C; experiment: as above; details: at 30 µM
# [8] = system: R275C/beta1; experiment: as above; details: at 30 µM
# [9] = stimulators of nuclear beta-catenin in C2C12, primary screen, imaging, WNT3A-conditioned medium, mouse C2C12, NPC library (AID 1117326; in the data active = nuclear beta-catenin stimulation mostly above about 4.2%, no sharp cut-off; inactive = mostly below about 10%); details: stronger effect = higher value
# [10] = stimulators of insulin release from INS-1E, primary screen, cell-based, 5 mM glucose, NPC library (AID 1117329;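 active = compound raises insulin release from rat beta cells at 5 mM glucose, no numeric limit stated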); details: rat INS-1E insulin secretion, at 10 µM, stronger effect = higher value
# [11] = growth inhibition of GSK3B-pretreated HCT116 cells – cell-based, CellTiter-Glo, 0.2 to 20 µM (AID 1117336;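 active = compounds lowering colon cancer cell viability after pretreatment blocking the GSK3B kinase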); details: HCT116 viability after GSK3B inhibitor, at 20 µM, stronger effect = higher value
# [12] = inhibition of endothelial tube formation, primary screen, imaging, VEGF stimulated, CD31 staining, tube area, NPC library (AID 1117340;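 active = compound that reduces growth-factor-driven endothelial tube area in a mixed cell culture, no cutoff stated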); details: VEGF-stimulated ADSC/ECFC co-culture, at 10 µM, stronger effect = higher value
# [13] = glucagon-like peptide 1 release enhancers, primary assay, NCI-H716 cell line, NPC library (AID 1117341;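 active = compound raises GLP1 secretion from the human gut endocrine cells, with no numeric limit stated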); details: NCI-H716 cells, at 10 µM, stronger effect = higher value
# [14] = HCT116 colon cancer cell growth inhibition, primary screen, CellTiter-Glo luminescence, NPC library (AID 1117342;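 active = compounds that lower survival of HCT116 colon cancer cells in the luminescence readout, no numeric limit stated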); details: at 20 µM (top of the series)
# [15] = CellTiter-Glo luminescent readout of SW480 viability loss, NPC library primary (AID 1117343;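 active = compounds that lower viability of the colon cancer cells in the luminescence readout, with no numeric limit stated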); details: CellTiter-Glo luminescence; at 20 µM (top of the series)
# [16] = decreased DLD-1 cellular survival, CellTiter-Glo luminescent readout, NPC compound collection, primary HTS (AID 1117346;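 active = compounds that lower survival of DLD-1 colon cancer cells in the luminescence readout, no cutoff given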); details: DLD-1 viability, CellTiter-Glo luminescence; at 20 µM (top of the series)
# [17] = molecular target: 6-phosphogluconate dehydrogenase, decarboxylating (Homo sapiens) (UniProt P52209); experiment: 6PGD enzyme inhibitors, primary screen, biochemical, human, recombinant enzyme, NADPH absorbance (AID 1159550;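 active = at least 20% inhibition of 6-phosphogluconate dehydrogenase activity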); details: recombinant 6PGD, NADPH absorbance 341 nm; at 10 µM; stronger effect = higher value
# Sequence of 6-phosphogluconate dehydrogenase, decarboxylating (Homo sapiens) (P52209 whole entry, looked up): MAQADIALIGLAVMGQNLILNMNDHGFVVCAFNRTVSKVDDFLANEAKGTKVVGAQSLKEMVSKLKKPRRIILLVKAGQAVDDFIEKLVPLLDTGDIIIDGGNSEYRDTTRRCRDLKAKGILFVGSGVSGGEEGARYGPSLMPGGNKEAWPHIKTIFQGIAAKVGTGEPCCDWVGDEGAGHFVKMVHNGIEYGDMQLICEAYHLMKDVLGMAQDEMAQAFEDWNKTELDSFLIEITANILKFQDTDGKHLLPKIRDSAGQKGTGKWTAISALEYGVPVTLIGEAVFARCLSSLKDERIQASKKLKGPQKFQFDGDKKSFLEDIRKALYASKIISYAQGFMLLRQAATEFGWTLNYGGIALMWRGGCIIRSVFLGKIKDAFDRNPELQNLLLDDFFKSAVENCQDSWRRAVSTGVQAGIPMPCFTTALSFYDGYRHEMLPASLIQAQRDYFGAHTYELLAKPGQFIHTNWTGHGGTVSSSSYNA
# [18] = differential killing of epithelial or mesenchymal cells, primary screen, imaging, PC-3E GFP, TEM4-18 mCherry, co-culture (AID 1345086;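 active = compounds killing one labelled cell type while sparing the other, by normalised counts and ratio limits, not self-fluorescent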;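 for all read-outs here: cells exposed to compound for 72 h before imaging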;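 for red/green cell ratio (normalised): normalised mesenchymal count divided by normalised epithelial count so high means epithelial killing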); details: imaging cell counts, at 1 µM; for red/green cell ratio (normalised): actives lie on both sides, counts scaled to control wells, 1 = unselective
# [19] = survival rescue of mitochondrial mutant cells in low glucose, primary screen, MELAS cybrids, Rieske KO mouse fibroblasts, CellTiter-Glo (AID 1508586;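 active = mean z-score across replicates of 1.96 or higher in either the MELAS or the Rieske mutant cell line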;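 note: z relative to plate mean and SD of compound and empty wells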)
# [20] = measured here: epithelial PC-3E GFP cell survival
# [21] = measured here: mesenchymal TEM4-18 mCherry cell survival
# [22] = MELAS cybrid survival, CellTiter-Glo 48 h, stronger effect = higher value
# [23] = Rieske KO mouse fibroblast survival, CellTiter-Glo 72 h
smiles,measurement,setting,value
O=c1[nH]cnc2[nH]ncc12,viability,"[1]; at 0.0195 µM, OCI-P5x cells, without rucaparib",114% (inactive)
same,viability,"[1]; at 0.0781 µM, OCI-C5x cells, with rucaparib 10 µM, 100% = cells with rucaparib alone",117% (inactive)
same,viability,"[1]; at 0.0781 µM, OCI-C5x cells, without rucaparib",124% (inactive)
same,viability,"[1]; at 0.0781 µM, OCI-P5x cells, with rucaparib 20 µM, 100% = cells with rucaparib alone",99.6% (active)
same,viability,"[1]; at 0.0781 µM, OCI-P5x cells, without rucaparib",105% (inactive)
same,viability,"[1]; at 0.313 µM, OCI-C5x cells, with rucaparib 10 µM, 100% = cells with rucaparib alone",113% (inactive)
same,viability,"[1]; at 0.313 µM, OCI-C5x cells, without rucaparib",117% (inactive)
same,viability,"[1]; at 0.313 µM, OCI-P5x cells, with rucaparib 20 µM, 100% = cells with rucaparib alone",102% (inactive)
same,viability,"[1]; at 0.313 µM, OCI-P5x cells, without rucaparib",105% (inactive)
same,viability,"[1]; at 1.25 µM, OCI-C5x cells, with rucaparib 10 µM, 100% = cells with rucaparib alone",122% (inactive)
same,viability,"[1]; at 1.25 µM, OCI-C5x cells, without rucaparib",114% (inactive)
same,viability,"[1]; at 1.25 µM, OCI-P5x cells, with rucaparib 20 µM, 100% = cells with rucaparib alone",91.4% (active)
same,viability,"[1]; at 1.25 µM, OCI-P5x cells, without rucaparib",105% (inactive)
same,viability,"[1]; at 5 µM, OCI-C5x cells, with rucaparib 10 µM, 100% = cells with rucaparib alone",111% (inactive)
same,viability,"[1]; at 5 µM, OCI-C5x cells, without rucaparib",109% (inactive)
same,viability,"[1]; at 5 µM, OCI-P5x cells, with rucaparib 20 µM, 100% = cells with rucaparib alone",91.3% (active)
same,viability,"[1]; at 5 µM, OCI-P5x cells, without rucaparib",98% (active)
same,log fold change Tl+ flux,[2],0.0236 (inactive)
same,log fold change Tl+ flux,[3],0.000941 (inactive)
same,log fold change Tl+ flux,[4],-0.00565 (inactive)
same,log fold change Tl+ flux,[5],0.00785 (inactive)
same,log fold change Tl+ flux,[6],0.0214 (inactive)
same,log fold change Tl+ flux,[7],0.00104 (inactive)
same,log fold change Tl+ flux,[8],0.0222 (inactive)
CCCc1nc2c(C)cc(-c3nc4ccccc4n3C)cc2n1Cc1ccc(-c2ccccc2C(=O)O)cc1,nuclear beta-catenin stimulation,[9]; at 10 µM,3.7% (inactive)
same,nuclear beta-catenin stimulation,"[9]; stimulation, at 2 µM",1.8%
same,insulin secretion stimulation,[10],-0.5% (inactive)
same,viability decrease,[11],-22.6% (inactive)
same,tube area decrease,[12],8% (inactive)
same,GLP1 secretion stimulation,[13],1.1% (inactive)
same,inhibition of viability,[14],42% (inactive)
same,viability decrease (inhibition),[15],94.1% (active)
same,viability decrease (inhibition),[16],36.3% (inactive)
same,inhibition,[17],2.16% (inactive)
same,red/green cell ratio (normalised),[18],0.63 (inactive)
same,normalised cell number,[18]; [20],1.26
same,normalised cell number,[18]; [21],0.8
same,z-score,[19]; [22],-0.258 (inactive) and 0.956 (inactive) and -0.424 (inactive)
same,z-score,[19]; [23],0.516 and 0.961 and -0.332
same,log fold change Tl+ flux,[2],-0.0745 (inactive)
same,log fold change Tl+ flux,[3],0.00163 (inactive)
same,log fold change Tl+ flux,[4],0.025 (inactive)
same,log fold change Tl+ flux,[5],-0.000976 (inactive)
same,log fold change Tl+ flux,[6],0.054 (inactive)
same,log fold change Tl+ flux,[7],-0.0814 (inactive)
same,log fold change Tl+ flux,[8],-0.0256 (inactive)
CC(C[N+](C)(C)C)OC(N)=O (centres undefined),nuclear beta-catenin stimulation,[9]; at 10 µM,-0.5% (inactive)
same,nuclear beta-catenin stimulation,"[9]; stimulation, at 2 µM",-1.3%
same,insulin secretion stimulation,[10],0.3% (inactive)
same,viability decrease,[11],-5.9% (inactive)
same,tube area decrease,[12],-10% (inactive)
same,GLP1 secretion stimulation,[13],0.5% (inactive)
same,inhibition of viability,[14],-0.4% (inactive)
same,viability decrease (inhibition),[15],-11.8% (inactive)
same,viability decrease (inhibition),[16],-7.3% (inactive)
same,inhibition,[17],-9.2% (inactive)
same,red/green cell ratio (normalised),[18],0.97 (inactive)
same,normalised cell number,[18]; [20],1.15
same,normalised cell number,[18]; [21],1.11
same,z-score,[19]; [22],-0.399 (inactive) and 0.646 (inactive) and 0.598 (inactive)
same,z-score,[19]; [23],0.843 and -0.822 and 0.416
same,log fold change Tl+ flux,[2],0.0115 (inactive)
same,log fold change Tl+ flux,[3],0.0306 (inactive)
same,log fold change Tl+ flux,[4],-0.0155 (inactive)
same,log fold change Tl+ flux,[5],0.00469 (inactive)
same,log fold change Tl+ flux,[6],0.00848 (inactive)
same,log fold change Tl+ flux,[7],0.0156 (inactive)
same,log fold change Tl+ flux,[8],0.0122 (inactive)
O=C(O)c1cccnc1,nuclear beta-catenin stimulation,[9]; at 10 µM,-0.4% (inactive)
same,nuclear beta-catenin stimulation,"[9]; stimulation, at 2 µM",-0.5%
same,insulin secretion stimulation,[10],-1.6% (inactive)
same,viability decrease,[11],-0.65% (inactive)
same,tube area decrease,[12],-17.1% (inactive)
same,GLP1 secretion stimulation,[13],-5.4% (inactive)
same,inhibition of viability,[14],-15.8% (inactive)
same,viability decrease (inhibition),[15],37.9% (inactive)
same,viability decrease (inhibition),[16],4.6% (inactive)
same,inhibition,[17],-13.9% (inactive)
same,red/green cell ratio (normalised),[18],1.22 (inactive)
same,normalised cell number,[18]; [20],0.91
same,normalised cell number,[18]; [21],1.11
same,z-score,[19]; [22],-0.357 (inactive) and 0.00203 (inactive)
same,z-score,[19]; [23],0.576 and -0.807
same,log fold change Tl+ flux,[2],-0.0113 (inactive)
same,log fold change Tl+ flux,[3],0.00202 (inactive)
same,log fold change Tl+ flux,[4],0.0201 (inactive)
same,log fold change Tl+ flux,[5],0.0275 (inactive)
same,log fold change Tl+ flux,[6],-4.3e-05 (inactive)
same,log fold change Tl+ flux,[7],0.0183 (inactive)
same,log fold change Tl+ flux,[8],-0.00198 (inactive)
CC1=NS(=O)(=O)c2cc(Cl)ccc2N1,nuclear beta-catenin stimulation,[9]; at 10 µM,0.5% (inactive)
same,nuclear beta-catenin stimulation,"[9]; stimulation, at 2 µM",2.4%
same,insulin secretion stimulation,[10],1.9% (inactive)
same,viability decrease,[11],2.4% (inactive)
same,tube area decrease,[12],0.4% (inactive)
same,GLP1 secretion stimulation,[13],0.6% (inactive)
same,inhibition of viability,[14],26.2% (inactive)
same,viability decrease (inhibition),[15],8.5% (active)
same,viability decrease (inhibition),[16],1.1% (inactive)
same,inhibition,[17],4.77% (inactive)
same,red/green cell ratio (normalised),[18],1.18 (inactive)
same,normalised cell number,[18]; [20],0.96
same,normalised cell number,[18]; [21],1.14
same,z-score,[19]; [22],-0.405 (inactive) and -0.0836 (inactive)
same,z-score,[19]; [23],0.049 and -0.314
same,log fold change Tl+ flux,[2],-0.0365 (inactive)
same,log fold change Tl+ flux,[3],-0.0354 (inactive)
same,log fold change Tl+ flux,[4],0.0204 (inactive)
same,log fold change Tl+ flux,[5],-0.0353 (inactive)
same,log fold change Tl+ flux,[6],-0.0135 (inactive)
same,log fold change Tl+ flux,[7],-0.00922 (inactive)
same,log fold change Tl+ flux,[8],0.0109 (inactive)
CC(COc1ccccc1)N(CCCl)Cc1ccccc1 (centres undefined),nuclear beta-catenin stimulation,[9]; at 10 µM,1.1% (inactive)
same,nuclear beta-catenin stimulation,"[9]; stimulation, at 2 µM",-0.3%
same,insulin secretion stimulation,[10],2.8% (inactive)
same,viability decrease,[11],-32.1% (inactive)
same,tube area decrease,[12],7% (inactive)
same,GLP1 secretion stimulation,[13],3.8% (inactive)
same,inhibition of viability,[14],-3.6% (inactive)
same,viability decrease (inhibition),[15],13% (inactive)
same,viability decrease (inhibition),[16],-2.9% (inactive)
same,inhibition,[17],0.0837% (inactive)
same,red/green cell ratio (normalised),[18],1.22 (inactive)
same,normalised cell number,[18]; [20],1.17
same,normalised cell number,[18]; [21],1.43
same,z-score,[19]; [22],-0.333 (inactive) and -0.71 (inactive) and -0.596 (inactive)
same,z-score,[19]; [23],0.469 and 0.0989 and -0.341
same,log fold change Tl+ flux,[2],-0.0529 (inactive)
same,log fold change Tl+ flux,[3],-0.00151 (inactive)
same,log fold change Tl+ flux,[4],-0.054 (inactive)
same,log fold change Tl+ flux,[5],-0.0516 (inactive)
same,log fold change Tl+ flux,[6],-0.0217 (inactive)
same,log fold change Tl+ flux,[7],-0.0819 (inactive)
same,log fold change Tl+ flux,[8],0.0364 (inactive)
